# Experimental data published in the supplement of paper PMC4466140.
# Target: AgAbp1
# Assay: SPOT peptide array binding signal intensity (averaged, normalized) (arbitrary units (background-subtracted, floor 0; scale differs between SH3 domains)); higher = stronger binding of the SH3 domain to the peptide
# Summary of the method: (§1)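 Peptides were synthetic 15-mers on cellulose membranes, with every cysteine replaced by serine. They were incubated overnight at 4°C with GST-SH3 domains from four yeast species at 10 μg/ml in TBS-based blocking buffer. Binding signal, the replicate-averaged normalized and background-subtracted spot intensity, is in arbitrary units that differ between domains.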
row,Binder,SPOT peptide array binding signal intensity
1,RRSKSLPTTPGIRSG,744

# Target: AgBbc1
# Assay: as above
# Summary of the method: as §1
row,Binder,SPOT peptide array binding signal intensity
1,RRSKSLPTTPGIRSG,104

# Target: AgBem1-D1
# Assay: as above
# Summary of the method: as §1
row,Binder,SPOT peptide array binding signal intensity
1,RRSKSLPTTPGIRSG,348

# Target: AgBzz1-D1
# Assay: as above
# Summary of the method: as §1
row,Binder,SPOT peptide array binding signal intensity
1,RRSKSLPTTPGIRSG,45

# Target: AgBzz1-D2
# Assay: as above
# Summary of the method: as §1
row,Binder,SPOT peptide array binding signal intensity
1,RRSKSLPTTPGIRSG,43

# Target: AgCyk3
# Assay: as above
# Summary of the method: as §1
row,Binder,SPOT peptide array binding signal intensity
1,RRSKSLPTTPGIRSG,4

# Target: AgFus1
# Assay: as above
# Summary of the method: as §1
row,Binder,SPOT peptide array binding signal intensity
1,RRSKSLPTTPGIRSG,120

# Target: AgHof1
# Assay: as above
# Summary of the method: as §1
row,Binder,SPOT peptide array binding signal intensity
1,RRSKSLPTTPGIRSG,158

# Target: AgHse1
# Assay: as above
# Summary of the method: as §1
row,Binder,SPOT peptide array binding signal intensity
1,RRSKSLPTTPGIRSG,816

# Target: AgLsb1
# Assay: as above
# Summary of the method: as §1
row,Binder,SPOT peptide array binding signal intensity
1,RRSKSLPTTPGIRSG,50.8

# Target: AgLsb4
# Assay: as above
# Summary of the method: as §1
row,Binder,SPOT peptide array binding signal intensity
1,RRSKSLPTTPGIRSG,128

# Target: AgMyo5
# Assay: as above
# Summary of the method: as §1
row,Binder,SPOT peptide array binding signal intensity
1,RRSKSLPTTPGIRSG,≤ 0

# Target: AgNbp2
# Assay: as above
# Summary of the method: as §1
row,Binder,SPOT peptide array binding signal intensity
1,RRSKSLPTTPGIRSG,213

# Target: AgRvs167
# Assay: as above
# Summary of the method: as §1
row,Binder,SPOT peptide array binding signal intensity
1,RRSKSLPTTPGIRSG,2.33

# Target: AgSho1
# Assay: as above
# Summary of the method: as §1
row,Binder,SPOT peptide array binding signal intensity
1,RRSKSLPTTPGIRSG,4520

# Target: AgSla1-D1-D2
# Assay: as above
# Summary of the method: as §1
row,Binder,SPOT peptide array binding signal intensity
1,RRSKSLPTTPGIRSG,469

# Target: AgSla1-D3
# Assay: as above
# Summary of the method: as §1
row,Binder,SPOT peptide array binding signal intensity
1,RRSKSLPTTPGIRSG,1.75

# Target: CaAbp1-D1
# Assay: as above
# Summary of the method: as §1
row,Binder,SPOT peptide array binding signal intensity
1,RRSKSLPTTPGIRSG,1220

# Target: CaAbp1-D2
# Assay: as above
# Summary of the method: as §1
row,Binder,SPOT peptide array binding signal intensity
1,RRSKSLPTTPGIRSG,1180

# Target: CaBbc1
# Assay: as above
# Summary of the method: as §1
row,Binder,SPOT peptide array binding signal intensity
1,RRSKSLPTTPGIRSG,216

# Target: CaBem1-D1
# Assay: as above
# Summary of the method: as §1
row,Binder,SPOT peptide array binding signal intensity
1,RRSKSLPTTPGIRSG,54

# Target: CaBzz1-D1
# Assay: as above
# Summary of the method: as §1
row,Binder,SPOT peptide array binding signal intensity
1,RRSKSLPTTPGIRSG,292

# Target: CaBzz1-D2
# Assay: as above
# Summary of the method: as §1
row,Binder,SPOT peptide array binding signal intensity
1,RRSKSLPTTPGIRSG,115

# Target: CaCyk3
# Assay: as above
# Summary of the method: as §1
row,Binder,SPOT peptide array binding signal intensity
1,RRSKSLPTTPGIRSG,17

# Target: CaFus1
# Assay: as above
# Summary of the method: as §1
row,Binder,SPOT peptide array binding signal intensity
1,RRSKSLPTTPGIRSG,450

# Target: CaHof1
# Assay: as above
# Summary of the method: as §1
row,Binder,SPOT peptide array binding signal intensity
1,RRSKSLPTTPGIRSG,≤ 0

# Target: CaHse1
# Assay: as above
# Summary of the method: as §1
row,Binder,SPOT peptide array binding signal intensity
1,RRSKSLPTTPGIRSG,31.5

# Target: CaLsb1
# Assay: as above
# Summary of the method: as §1
row,Binder,SPOT peptide array binding signal intensity
1,RRSKSLPTTPGIRSG,3.5

# Target: CaLsb4
# Assay: as above
# Summary of the method: as §1
row,Binder,SPOT peptide array binding signal intensity
1,RRSKSLPTTPGIRSG,276

# Target: CaMyo5
# Assay: as above
# Summary of the method: as §1
row,Binder,SPOT peptide array binding signal intensity
1,RRSKSLPTTPGIRSG,7.5

# Target: CaNbp2
# Assay: as above
# Summary of the method: as §1
row,Binder,SPOT peptide array binding signal intensity
1,RRSKSLPTTPGIRSG,430

# Target: CaRvs167
# Assay: as above
# Summary of the method: as §1
row,Binder,SPOT peptide array binding signal intensity
1,RRSKSLPTTPGIRSG,15.2

# Target: CaRvs167-3
# Assay: as above
# Summary of the method: as §1
row,Binder,SPOT peptide array binding signal intensity
1,RRSKSLPTTPGIRSG,55.5

# Target: CaSho1
# Assay: as above
# Summary of the method: as §1
row,Binder,SPOT peptide array binding signal intensity
1,RRSKSLPTTPGIRSG,1030

# Target: CaSla1-D1-D2
# Assay: as above
# Summary of the method: as §1
row,Binder,SPOT peptide array binding signal intensity
1,RRSKSLPTTPGIRSG,2240

# Target: CaSla1-D3
# Assay: as above
# Summary of the method: as §1
row,Binder,SPOT peptide array binding signal intensity
1,RRSKSLPTTPGIRSG,≤ 0

# Target: ScAbp1
# Assay: as above
# Summary of the method: as §1
row,Binder,SPOT peptide array binding signal intensity
1,RRSKSLPTTPGIRSG,261

# Target: ScBbc1
# Assay: as above
# Summary of the method: as §1
row,Binder,SPOT peptide array binding signal intensity
1,RRSKSLPTTPGIRSG,19.2

# Target: ScBem1-D1
# Assay: as above
# Summary of the method: as §1
row,Binder,SPOT peptide array binding signal intensity
1,RRSKSLPTTPGIRSG,54

# Target: ScBzz1-D1
# Assay: as above
# Summary of the method: as §1
row,Binder,SPOT peptide array binding signal intensity
1,RRSKSLPTTPGIRSG,25

# Target: ScBzz1-D2
# Assay: as above
# Summary of the method: as §1
row,Binder,SPOT peptide array binding signal intensity
1,RRSKSLPTTPGIRSG,27

# Target: ScCyk3
# Assay: as above
# Summary of the method: as §1
row,Binder,SPOT peptide array binding signal intensity
1,RRSKSLPTTPGIRSG,96

# Target: ScFus1
# Assay: as above
# Summary of the method: as §1
row,Binder,SPOT peptide array binding signal intensity
1,RRSKSLPTTPGIRSG,163

# Target: ScHof1
# Assay: as above
# Summary of the method: as §1
row,Binder,SPOT peptide array binding signal intensity
1,RRSKSLPTTPGIRSG,1.25

# Target: ScHse1
# Assay: as above
# Summary of the method: as §1
row,Binder,SPOT peptide array binding signal intensity
1,RRSKSLPTTPGIRSG,1360

# Target: ScLsb1
# Assay: as above
# Summary of the method: as §1
row,Binder,SPOT peptide array binding signal intensity
1,RRSKSLPTTPGIRSG,77

# Target: ScLsb2
# Assay: as above
# Summary of the method: as §1
row,Binder,SPOT peptide array binding signal intensity
1,RRSKSLPTTPGIRSG,6

# Target: ScLsb3
# Assay: as above
# Summary of the method: as §1
row,Binder,SPOT peptide array binding signal intensity
1,RRSKSLPTTPGIRSG,444

# Target: ScLsb4
# Assay: as above
# Summary of the method: as §1
row,Binder,SPOT peptide array binding signal intensity
1,RRSKSLPTTPGIRSG,21

# Target: ScMyo3
# Assay: as above
# Summary of the method: as §1
row,Binder,SPOT peptide array binding signal intensity
1,RRSKSLPTTPGIRSG,6.5

# Target: ScMyo5
# Assay: as above
# Summary of the method: as §1
row,Binder,SPOT peptide array binding signal intensity
1,RRSKSLPTTPGIRSG,≤ 0

# Target: ScNbp2
# Assay: as above
# Summary of the method: as §1
row,Binder,SPOT peptide array binding signal intensity
1,RRSKSLPTTPGIRSG,203

# Target: ScPex13
# Assay: as above
# Summary of the method: as §1
row,Binder,SPOT peptide array binding signal intensity
1,RRSKSLPTTPGIRSG,23.2

# Target: ScRvs167
# Assay: as above
# Summary of the method: as §1
row,Binder,SPOT peptide array binding signal intensity
1,RRSKSLPTTPGIRSG,18.7

# Target: ScSho1
# Assay: as above
# Summary of the method: as §1
row,Binder,SPOT peptide array binding signal intensity
1,RRSKSLPTTPGIRSG,5840

# Target: ScSla1-D1-D2
# Assay: as above
# Summary of the method: as §1
row,Binder,SPOT peptide array binding signal intensity
1,RRSKSLPTTPGIRSG,4460

# Target: ScSla1-D3
# Assay: as above
# Summary of the method: as §1
row,Binder,SPOT peptide array binding signal intensity
1,RRSKSLPTTPGIRSG,70.5

# Target: SpAbp1-D1
# Assay: as above
# Summary of the method: as §1
row,Binder,SPOT peptide array binding signal intensity
1,RRSKSLPTTPGIRSG,2040

# Target: SpBbc1
# Assay: as above
# Summary of the method: as §1
row,Binder,SPOT peptide array binding signal intensity
1,RRSKSLPTTPGIRSG,6.5

# Target: SpBzz1-D1
# Assay: as above
# Summary of the method: as §1
row,Binder,SPOT peptide array binding signal intensity
1,RRSKSLPTTPGIRSG,226

# Target: SpBzz1-D2
# Assay: as above
# Summary of the method: as §1
row,Binder,SPOT peptide array binding signal intensity
1,RRSKSLPTTPGIRSG,0.5

# Target: SpCyk3
# Assay: as above
# Summary of the method: as §1
row,Binder,SPOT peptide array binding signal intensity
1,RRSKSLPTTPGIRSG,5

# Target: SpHof1
# Assay: as above
# Summary of the method: as §1
row,Binder,SPOT peptide array binding signal intensity
1,RRSKSLPTTPGIRSG,2630

# Target: SpHof1-2
# Assay: as above
# Summary of the method: as §1
row,Binder,SPOT peptide array binding signal intensity
1,RRSKSLPTTPGIRSG,3020

# Target: SpHof1-3
# Assay: as above
# Summary of the method: as §1
row,Binder,SPOT peptide array binding signal intensity
1,RRSKSLPTTPGIRSG,1440

# Target: SpHse1
# Assay: as above
# Summary of the method: as §1
row,Binder,SPOT peptide array binding signal intensity
1,RRSKSLPTTPGIRSG,356

# Target: SpLsb1
# Assay: as above
# Summary of the method: as §1
row,Binder,SPOT peptide array binding signal intensity
1,RRSKSLPTTPGIRSG,0.5

# Target: SpLsb4
# Assay: as above
# Summary of the method: as §1
row,Binder,SPOT peptide array binding signal intensity
1,RRSKSLPTTPGIRSG,574

# Target: SpMyo1
# Assay: as above
# Summary of the method: as §1
row,Binder,SPOT peptide array binding signal intensity
1,RRSKSLPTTPGIRSG,15.2

# Target: SpNbp2
# Assay: as above
# Summary of the method: as §1
row,Binder,SPOT peptide array binding signal intensity
1,RRSKSLPTTPGIRSG,506

# Target: SpPex13
# Assay: as above
# Summary of the method: as §1
row,Binder,SPOT peptide array binding signal intensity
1,RRSKSLPTTPGIRSG,8.5

# Target: SpRvs167
# Assay: as above
# Summary of the method: as §1
row,Binder,SPOT peptide array binding signal intensity
1,RRSKSLPTTPGIRSG,72.5

# Target: SpSla1-D1-D2
# Assay: as above
# Summary of the method: as §1
row,Binder,SPOT peptide array binding signal intensity
1,RRSKSLPTTPGIRSG,1620

# Target: SpSla1-D3
# Assay: as above
# Summary of the method: as §1
row,Binder,SPOT peptide array binding signal intensity
1,RRSKSLPTTPGIRSG,15
